Here are results for eleven compounds from ChEMBL document CHEMBL3988442, “University of Dundee, Small-Polar-MMV Screening Library” (2021).

What all share (parameters): scale not given: direction of the effect not stated beside the values
The target of assay [1] is Protein translocase subunit SecA (Escherichia coli (strain K12)) (UniProt P10408). Description: Assay to Identify E. coli SecA ATPase Inhibitors. In kind it is functional. To be noted: 30 µM.
Assay [2] addresses T1, Ubiquitin-activating enzyme e1, putative (Leishmania donovani (strain BPK282A1)) (UniProt E9BSI1).
T1 sequence (whole entry): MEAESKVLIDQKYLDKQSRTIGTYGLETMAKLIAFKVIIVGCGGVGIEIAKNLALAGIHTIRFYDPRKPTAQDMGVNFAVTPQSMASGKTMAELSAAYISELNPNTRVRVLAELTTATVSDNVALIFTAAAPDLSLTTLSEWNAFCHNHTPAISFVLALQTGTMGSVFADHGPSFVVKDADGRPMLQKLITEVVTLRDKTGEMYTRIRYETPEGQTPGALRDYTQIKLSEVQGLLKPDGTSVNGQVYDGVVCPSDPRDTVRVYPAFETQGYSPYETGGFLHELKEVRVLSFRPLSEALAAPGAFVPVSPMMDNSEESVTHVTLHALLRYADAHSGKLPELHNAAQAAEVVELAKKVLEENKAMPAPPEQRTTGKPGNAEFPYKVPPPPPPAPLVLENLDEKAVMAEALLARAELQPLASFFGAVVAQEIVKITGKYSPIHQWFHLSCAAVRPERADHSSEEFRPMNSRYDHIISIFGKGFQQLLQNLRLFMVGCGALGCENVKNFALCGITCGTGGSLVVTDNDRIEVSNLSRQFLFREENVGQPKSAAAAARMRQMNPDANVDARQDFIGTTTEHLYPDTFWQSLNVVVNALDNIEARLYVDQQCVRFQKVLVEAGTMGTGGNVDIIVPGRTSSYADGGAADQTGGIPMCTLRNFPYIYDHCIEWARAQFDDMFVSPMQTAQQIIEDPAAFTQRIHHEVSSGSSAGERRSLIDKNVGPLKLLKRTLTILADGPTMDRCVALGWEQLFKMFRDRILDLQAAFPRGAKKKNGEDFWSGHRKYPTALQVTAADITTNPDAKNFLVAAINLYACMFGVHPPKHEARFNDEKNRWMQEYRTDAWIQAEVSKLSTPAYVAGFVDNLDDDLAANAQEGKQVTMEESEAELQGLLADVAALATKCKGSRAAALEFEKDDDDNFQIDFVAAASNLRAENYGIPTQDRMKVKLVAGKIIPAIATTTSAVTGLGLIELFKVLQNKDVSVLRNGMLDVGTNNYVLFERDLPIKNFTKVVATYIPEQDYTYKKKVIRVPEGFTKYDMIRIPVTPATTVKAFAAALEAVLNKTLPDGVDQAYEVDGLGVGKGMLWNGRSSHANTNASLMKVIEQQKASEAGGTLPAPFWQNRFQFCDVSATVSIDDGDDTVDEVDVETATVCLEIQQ
The experiment in a line: Leishmania donovani Ubiquitin Activating Enzyme (LdE1). Type of assay: functional. To be noted: 30 µM.

In assay [3] the target is Sialic acid-binding Ig-like lectin 9 (Homo sapiens) (UniProt Q9Y336). The experiment in a line: Hs-Siglec9 ALPHAscreen SOP 20170721. To be noted: 10 µM. Background: In Alpha technology, singlet oxygen from a donor bead excites a nearby acceptor bead.
In the next assay the test system is Trypanosoma cruzi. Description: Trypanosoma cruzi phosphomannomutase and mannose-1-phosphate guanylyltransferase assay. In kind it is functional. As to conditions: 10 µM.
In assay [4] the target is T2, Arginase-2, mitochondrial (Homo sapiens) (UniProt P78540).
T2 sequence (whole entry): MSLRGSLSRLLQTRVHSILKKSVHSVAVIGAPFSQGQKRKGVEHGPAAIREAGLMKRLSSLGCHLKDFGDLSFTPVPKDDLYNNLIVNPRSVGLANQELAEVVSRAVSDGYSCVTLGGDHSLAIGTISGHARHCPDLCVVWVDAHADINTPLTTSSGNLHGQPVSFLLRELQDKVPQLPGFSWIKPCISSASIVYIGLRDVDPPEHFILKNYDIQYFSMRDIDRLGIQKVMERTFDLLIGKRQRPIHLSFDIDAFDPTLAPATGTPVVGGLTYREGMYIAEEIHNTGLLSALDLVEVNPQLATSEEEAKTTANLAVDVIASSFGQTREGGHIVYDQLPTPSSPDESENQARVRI
The experiment in a line: in vitro enzyme assay to detect the production of urea directly proportional to the activity of Arginase II. Also: in the data most compounds retested in dose-response had high values. In kind it is functional. As to conditions: 33.3 µM.

In assay [5] the target is T3, Proteasome subunit beta (Trypanosoma cruzi) (UniProt O96673).
T3 sequence (whole entry): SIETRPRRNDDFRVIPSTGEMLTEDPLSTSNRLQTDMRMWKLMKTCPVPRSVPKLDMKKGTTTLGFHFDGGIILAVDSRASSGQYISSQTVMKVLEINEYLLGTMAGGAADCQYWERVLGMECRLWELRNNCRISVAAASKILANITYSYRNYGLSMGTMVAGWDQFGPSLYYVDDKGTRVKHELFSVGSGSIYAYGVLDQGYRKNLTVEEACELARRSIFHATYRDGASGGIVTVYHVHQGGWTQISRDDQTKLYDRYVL
Description: Trypanosoma cruzi proteasome chymotrypsin-like activity (TcProtChymo) assay. Also: in the data most compounds retested in dose-response had high values. In kind it is functional. To be noted: 9.37 µM.

The species named for the next assay is Homo sapiens. The experiment in a line: To identify inhibition of the IFN signalling (Jak-Stat) pathway via expression of an eGFP reporter gene under the control of an IFN-stimulated response element (ISRE) containing MxA promoter. Type of assay: functional. To be noted: 30 µM. On the technique in general: In a reporter assay the amount or activity of a reporter protein is the signal.

The target in assay [6] is T4, Tyrosyl-tRNA synthetase, putative (Trypanosoma cruzi (strain CL Brener)) (UniProt Q4DSP6).
T4 sequence (whole entry): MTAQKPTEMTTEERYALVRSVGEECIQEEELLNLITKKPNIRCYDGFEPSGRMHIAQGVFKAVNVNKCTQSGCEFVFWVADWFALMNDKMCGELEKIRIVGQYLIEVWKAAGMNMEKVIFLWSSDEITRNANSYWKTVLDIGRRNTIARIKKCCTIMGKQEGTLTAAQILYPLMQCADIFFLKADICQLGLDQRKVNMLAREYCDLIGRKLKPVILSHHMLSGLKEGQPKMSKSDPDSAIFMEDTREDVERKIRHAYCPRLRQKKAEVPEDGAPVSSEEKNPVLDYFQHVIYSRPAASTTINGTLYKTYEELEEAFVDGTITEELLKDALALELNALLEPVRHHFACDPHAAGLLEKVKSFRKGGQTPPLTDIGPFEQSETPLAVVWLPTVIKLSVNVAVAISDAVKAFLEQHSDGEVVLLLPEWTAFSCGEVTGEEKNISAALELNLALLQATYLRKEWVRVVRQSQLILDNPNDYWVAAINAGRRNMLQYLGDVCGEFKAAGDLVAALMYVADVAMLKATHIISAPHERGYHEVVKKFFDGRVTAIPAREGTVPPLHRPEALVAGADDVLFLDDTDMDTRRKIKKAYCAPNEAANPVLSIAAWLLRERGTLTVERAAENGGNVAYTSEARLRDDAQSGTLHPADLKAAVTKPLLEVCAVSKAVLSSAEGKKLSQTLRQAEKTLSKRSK
The experiment in a line: Trypanosoma cruzi tyrosyl tRNA synthetase (TcYRS) _High Tyrosine SOP. Also: in the data most compounds retested in dose-response had high values. In kind it is functional. To be noted: 30 µM.

The target of assay [7] is T4, Tyrosyl-tRNA synthetase, putative (Trypanosoma cruzi (strain CL Brener)). Description: Trypanosoma cruzi tyrosyl tRNA synthetase (TcYRS) SOP. In kind it is functional. To be noted: 30 µM.
Assay [8] deals with Chromo domain-containing protein 1 (Saccharomyces cerevisiae (strain ATCC 204508 / S288c) (Baker's yeast)) (UniProt P32657). Description: ScCHD-1 Enzyme Inhibition Assay. Also: in the data most compounds retested in dose-response had high values. In kind it is functional. As to conditions: 30 µM.

Each structure is given as a SMILES string. For some assays here: Potency and affinity values are given separately.

Sequence of Protein translocase subunit SecA (Escherichia coli (strain K12)) (P10408 whole entry): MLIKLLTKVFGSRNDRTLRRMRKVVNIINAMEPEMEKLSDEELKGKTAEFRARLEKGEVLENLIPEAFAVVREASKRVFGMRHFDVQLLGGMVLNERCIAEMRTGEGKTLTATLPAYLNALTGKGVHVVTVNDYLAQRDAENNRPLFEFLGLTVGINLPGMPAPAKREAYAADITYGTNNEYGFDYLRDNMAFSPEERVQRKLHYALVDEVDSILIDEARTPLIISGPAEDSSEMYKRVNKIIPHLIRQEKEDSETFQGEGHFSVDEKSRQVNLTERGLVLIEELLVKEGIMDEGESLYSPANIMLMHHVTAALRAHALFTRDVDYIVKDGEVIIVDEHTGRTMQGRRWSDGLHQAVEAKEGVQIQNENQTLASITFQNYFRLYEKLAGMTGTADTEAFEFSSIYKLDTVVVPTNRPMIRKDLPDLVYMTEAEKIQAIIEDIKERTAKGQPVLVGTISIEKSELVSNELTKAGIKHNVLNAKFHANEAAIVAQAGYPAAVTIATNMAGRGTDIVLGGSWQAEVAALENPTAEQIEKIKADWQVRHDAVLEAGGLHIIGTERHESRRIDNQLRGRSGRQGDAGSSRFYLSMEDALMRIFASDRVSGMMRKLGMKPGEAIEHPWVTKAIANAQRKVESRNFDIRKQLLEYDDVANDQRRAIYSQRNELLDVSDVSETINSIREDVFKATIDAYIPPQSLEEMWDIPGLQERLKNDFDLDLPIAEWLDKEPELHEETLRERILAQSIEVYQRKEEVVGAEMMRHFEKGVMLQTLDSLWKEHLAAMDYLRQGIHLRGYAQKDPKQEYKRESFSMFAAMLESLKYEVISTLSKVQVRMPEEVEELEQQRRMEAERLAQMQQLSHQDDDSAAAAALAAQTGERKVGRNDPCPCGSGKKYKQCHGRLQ
Sequence of Sialic acid-binding Ig-like lectin 9 (Homo sapiens) (Q9Y336 whole entry): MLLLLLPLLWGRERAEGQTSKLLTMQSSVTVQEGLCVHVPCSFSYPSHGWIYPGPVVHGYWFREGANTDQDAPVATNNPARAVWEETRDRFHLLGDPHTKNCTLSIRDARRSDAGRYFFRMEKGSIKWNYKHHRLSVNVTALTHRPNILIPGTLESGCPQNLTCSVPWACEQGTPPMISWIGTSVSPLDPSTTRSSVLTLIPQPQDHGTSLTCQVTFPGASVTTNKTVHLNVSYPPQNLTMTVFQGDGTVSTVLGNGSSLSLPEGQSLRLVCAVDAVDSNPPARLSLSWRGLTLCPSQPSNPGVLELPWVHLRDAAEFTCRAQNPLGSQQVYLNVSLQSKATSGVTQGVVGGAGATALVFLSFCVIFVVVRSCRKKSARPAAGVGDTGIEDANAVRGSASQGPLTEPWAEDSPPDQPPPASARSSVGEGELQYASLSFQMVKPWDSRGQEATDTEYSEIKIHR
Sequence of Chromo domain-containing protein 1 (Saccharomyces cerevisiae (strain ATCC 204508 / S288c) (Baker's yeast)) (P32657 whole entry, the tested form may be a part): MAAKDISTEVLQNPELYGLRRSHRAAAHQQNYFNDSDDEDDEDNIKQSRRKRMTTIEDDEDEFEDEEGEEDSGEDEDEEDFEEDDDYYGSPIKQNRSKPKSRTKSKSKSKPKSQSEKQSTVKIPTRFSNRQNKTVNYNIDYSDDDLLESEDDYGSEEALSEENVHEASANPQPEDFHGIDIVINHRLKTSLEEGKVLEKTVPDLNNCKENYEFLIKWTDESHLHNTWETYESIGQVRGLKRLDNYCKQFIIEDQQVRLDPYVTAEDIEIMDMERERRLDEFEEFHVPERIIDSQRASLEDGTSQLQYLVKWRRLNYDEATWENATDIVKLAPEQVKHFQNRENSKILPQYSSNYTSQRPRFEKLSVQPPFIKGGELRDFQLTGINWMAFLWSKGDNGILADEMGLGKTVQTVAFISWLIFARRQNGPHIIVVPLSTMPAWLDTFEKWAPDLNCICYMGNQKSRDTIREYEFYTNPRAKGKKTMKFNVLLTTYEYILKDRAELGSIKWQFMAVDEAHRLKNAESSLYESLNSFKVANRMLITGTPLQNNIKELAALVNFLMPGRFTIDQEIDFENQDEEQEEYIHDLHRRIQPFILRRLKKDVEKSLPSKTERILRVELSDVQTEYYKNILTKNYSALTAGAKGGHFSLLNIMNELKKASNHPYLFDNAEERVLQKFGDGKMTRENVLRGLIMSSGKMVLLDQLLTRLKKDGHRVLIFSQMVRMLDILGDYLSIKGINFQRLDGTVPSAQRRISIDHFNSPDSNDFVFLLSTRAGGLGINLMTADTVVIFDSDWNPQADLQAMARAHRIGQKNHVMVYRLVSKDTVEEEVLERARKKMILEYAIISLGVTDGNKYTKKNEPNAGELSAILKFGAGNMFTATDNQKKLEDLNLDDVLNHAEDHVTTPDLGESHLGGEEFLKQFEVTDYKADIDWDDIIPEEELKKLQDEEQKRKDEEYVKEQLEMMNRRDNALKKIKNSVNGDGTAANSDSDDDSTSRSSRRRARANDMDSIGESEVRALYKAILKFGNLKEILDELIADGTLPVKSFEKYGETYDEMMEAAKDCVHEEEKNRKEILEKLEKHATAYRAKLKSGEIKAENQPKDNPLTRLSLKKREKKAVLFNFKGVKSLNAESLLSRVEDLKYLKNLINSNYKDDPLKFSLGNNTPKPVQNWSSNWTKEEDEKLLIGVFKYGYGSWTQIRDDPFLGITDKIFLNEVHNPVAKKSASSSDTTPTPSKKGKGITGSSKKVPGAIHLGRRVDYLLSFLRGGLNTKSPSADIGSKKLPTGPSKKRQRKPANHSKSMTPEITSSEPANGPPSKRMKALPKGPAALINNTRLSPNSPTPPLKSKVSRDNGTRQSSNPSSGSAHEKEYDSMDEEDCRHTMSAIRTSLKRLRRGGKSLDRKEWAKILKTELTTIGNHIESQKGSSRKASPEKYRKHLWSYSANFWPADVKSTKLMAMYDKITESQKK

`CC1(C)OCC(CNC(=O)c2cnn(-c3ccc(Cl)cc3)c2N)O1` (stereo not given): the Percent Effect in assay [1] was 2.19%; in assay [2] it was 17.3%; in assay [3], -9.2%; in the assay with Trypanosoma cruzi it was -2.76%; in assay [4], -0.443%; in assay [5], 14%. In addition, the Percent Effect in the assay listed under Homo sapiens is 15.1%; in [6], -6.35%; in assay [7] it was 2.5%; in assay [8], -22.4%.

Turning to `CCc1nc(CN2CCN(C(=O)C3CCCCC3)CC2)cs1`, the Percent Effect was -3.52% in assay [1]; 17.9% in assay [2]; -8.26% in assay [3]; 7.23% in the assay with Trypanosoma cruzi; 1.64% in assay [4]; 8.28% in assay [5]. The Percent Effect in the assay filed under Homo sapiens is 12%; in [6], 5.26%; in assay [7] it was 20.5%; in [8], -7.32%.

On to `Cc1n[nH]c(C)c1C1COCCN1C(=O)c1ccccc1` (stereo not given), for which the Percent Effect in [1] is 0.213%; in assay [2], -2.56%; in assay [3] it was 15%; in the assay with Trypanosoma cruzi, -3.47%; in assay [4] it was 8.61%; in assay [5], 3.67%. In addition, the Percent Effect in the assay listed under Homo sapiens is 20.7%; in [6], -1.44%; in [7], -1.21%; in assay [8], -0.727%.

As to `COC(=O)c1cccn1C1CCN(Cc2ccccc2)CC1`, the Percent Effect is 0.208% in assay [1]; 7.79% in assay [2]; 10% in [3]; 2.05% in the assay on Trypanosoma cruzi; -10.9% in assay [4]; 6.49% in [5]. Moreover, the Percent Effect in the assay filed under Homo sapiens is 16.2%; in [6], 3.92%; in assay [7], 11.8%; in assay [8] it was -3.52%.

For `COC(=O)COc1cccc(NS(=O)(=O)c2cc(C(=O)O)cs2)c1`, the Percent Effect in [1] is -0.923%; in assay [2], 17.9%; in [3], -17.3%; in the assay with Trypanosoma cruzi, 4.41%; in [4] it was -2.87%; in assay [5], 17.5%. In addition, the Percent Effect in the assay listed under Homo sapiens was 22.9%; in assay [6] it was 1.44%; in [7], 20.5%; in assay [8], -7.25%.

In the case of `Cc1cnn(CC2CCCCN2CCn2cncn2)c1` (stereo not given), the Percent Effect was -1.55% in [1]; 16% in assay [2]; -7.29% in assay [3]; -3.61% in the assay with Trypanosoma cruzi; 4.88% in assay [4]; 14.2% in assay [5]. The Percent Effect was 5.08% in the assay filed under Homo sapiens, 5.79% in assay [6], 7.69% in assay [7] and -6.72% in [8].

Regarding `CC(C)n1ccnc1CN1CCCN(C(=O)c2nccnc2N)CC1`, the Percent Effect in assay [1] is -0.38%; in [2], 7.69%; in assay [3] it was -9.32%; in the assay with Trypanosoma cruzi, 1.97%; in assay [4], 0%; in assay [5], 18.3%. The Percent Effect was 1.4% in the assay filed under Homo sapiens, 9.09% in assay [6], 22.9% in assay [7] and -3.56% in assay [8].

For the compound `Cc1ccc(C(=O)N2C[C@H]3CCC[C@@]3(COCc3cccnc3)C2)s1`, the Percent Effect in assay [1] was -4.31%; in [2] it was 6.49%; in assay [3], -5.03%; in the assay with Trypanosoma cruzi, -4.38%; in assay [4], 1.22%; in assay [5] it was 15.4%. In addition, the Percent Effect was 3.36% in the assay filed under Homo sapiens, 5.79% in assay [6], 5.13% in assay [7] and 5.28% in assay [8].

As to `COc1ncccc1CNC(=O)c1cccc(C)n1`, the Percent Effect in assay [1] was -0.149%; in [2], 23.1%; in assay [3], -18.5%; in the assay on Trypanosoma cruzi it was 6.1%; in assay [4] it was -5.74%; in [5] it was 18.5%. Moreover, the Percent Effect is 18.5% in the assay filed under Homo sapiens, 6.22% in [6], 22.9% in assay [7] and -3.56% in assay [8].

Regarding `CCc1[nH]ncc1C(=O)N1CCCC(n2ccnc2C(C)C)C1` (stereo not given), the Percent Effect in [1] was -3.48%; in assay [2] it was 13.3%; in assay [3], 5.91%; in the assay on Trypanosoma cruzi it was 0%; in assay [4], 0.887%; in [5], 0.763%. For the same compound, the Percent Effect in the assay filed under Homo sapiens was 25.5%; in assay [6] it was 3.68%; in assay [7], 10.3%; in [8], -5.4%.

As for `CNC(=O)N1C[C@H]2C[C@H](C(=O)Nc3ccccc3)[C@@H](C1)O2`, the Percent Effect in assay [1] was -6.94%; in assay [2], -35.1%; in assay [3], 1.87%; in the assay on Trypanosoma cruzi it was 0.0974%; in assay [4], -3.24%; in [5] it was 11.7%. Further, the Percent Effect in the assay listed under Homo sapiens was found to be 1.26%; in assay [6], 4.74%; in [7] it was 10.3%; in [8], 13.9%.
